# Results reported in PubChem BioAssay AID2110 (National Center for Advancing Translational Sciences (NCATS), 2009).
# Results filed as inconclusive are left out. Entries that show only a call come without a potency. The source made the active and inactive calls. Calls come from the whole dose curve; as a rule, active = well fitted curve in either direction with a large enough effect; inconclusive = small, poorly fitted or top-dose-only effect; inactive = no such curve, though single readings can be large or run the other way.
# Target: Lysosomal alpha-glucosidase (Homo sapiens) (UniProt P10253)
# Test: Confirmation of Inhibitors and Activators of Purified Human alpha-Glucosidase Using an Alternate Red Fluorescent Susbtrate
# Description: NIH Chemical Genomics Center [NCGC]
# NIH Molecular Libraries Probe Production centers Network [MLPCN]
# Assay Submitter (PI): Wei Zheng
# Alpha-glucosidase is responsible for hydrolysis of terminal, non-reducing 1,4-linked alpha-D-glucose residues with release of alpha-D-glucose. It is a lysosomal hydrolase that is required for the degradation of a small percentage (1-3%) of cellular glycogen in human. Deficiency of this enzyme results in glycogen-storage disease type II (GSDII), also referred to as Pompe disease, an autosomal recessive disorder. Structurally normal glycogen is accumulated in lysosomes and cytoplasm in affected patients, primarily in muscle tissues. Excessive glycogen storage within lysosomes may interrupt normal functioning of other organelles and leads to cellular injury. […]
# This is a fluorogenic enzyme assay with resorufin-alpha-D-pyranoside as the substrate and recombinant human alpha-glucosidase as the enzyme preparation. Upon the hydrolysis of this fluorogenic substrate, the resulting product, resorufin, can be excited at 573 nm and emits at 610 nm which can be detected by a standard fluorescence plate reader. […] The AC50 values were determined from concentration-response data modeled with the standard Hill equation. […]
# (6) Detect the assay plate in a ViewLux plate reader (PerkinElmer) with Ex=365 nm and Em=440nm. […]
row,Structure (SMILES),Potency
1,CC[C@@]1(O)C(=O)OCc2c1cc1n(c2=O)Cc2cc3ccccc3nc2-1,inactive
2,Cc1c2ccncc2c(C)c2c1[nH]c1ccccc12,35.5 µM (active)
